Measured values published in PubChem BioAssay AID504333 (National Center for Advancing Translational Sciences (NCATS), 2011).
In all, about 360,000 compounds went through this assay and about 16,000 (4.4%) were called active. About 9% were inconclusive and are not listed. Calls follow the shape of the dose curve; as a rule, active = well fitted inhibition curve with a large enough effect; inconclusive = small, poorly fitted or top-dose-only effect; inactive = no such curve, though single readings can be large or run the other way. The entries come from a sample that favours actives as a whole.

target: Bromodomain adjacent to zinc finger domain protein 2B (Homo sapiens) (UniProt Q9UIF8); experiment: qHTS Assay for Inhibitors of BAZ2B; settings: AlphaScreen BAZ2B-H3K14Ac peptide displacement; series mostly up to 114 µM; activity change, negative = inhibition: at the top concentration; also: nearly all actives have a fitted effect of over 60% in size
Sequence (Q9UIF8 whole entry, looked up, the tested form may be a part): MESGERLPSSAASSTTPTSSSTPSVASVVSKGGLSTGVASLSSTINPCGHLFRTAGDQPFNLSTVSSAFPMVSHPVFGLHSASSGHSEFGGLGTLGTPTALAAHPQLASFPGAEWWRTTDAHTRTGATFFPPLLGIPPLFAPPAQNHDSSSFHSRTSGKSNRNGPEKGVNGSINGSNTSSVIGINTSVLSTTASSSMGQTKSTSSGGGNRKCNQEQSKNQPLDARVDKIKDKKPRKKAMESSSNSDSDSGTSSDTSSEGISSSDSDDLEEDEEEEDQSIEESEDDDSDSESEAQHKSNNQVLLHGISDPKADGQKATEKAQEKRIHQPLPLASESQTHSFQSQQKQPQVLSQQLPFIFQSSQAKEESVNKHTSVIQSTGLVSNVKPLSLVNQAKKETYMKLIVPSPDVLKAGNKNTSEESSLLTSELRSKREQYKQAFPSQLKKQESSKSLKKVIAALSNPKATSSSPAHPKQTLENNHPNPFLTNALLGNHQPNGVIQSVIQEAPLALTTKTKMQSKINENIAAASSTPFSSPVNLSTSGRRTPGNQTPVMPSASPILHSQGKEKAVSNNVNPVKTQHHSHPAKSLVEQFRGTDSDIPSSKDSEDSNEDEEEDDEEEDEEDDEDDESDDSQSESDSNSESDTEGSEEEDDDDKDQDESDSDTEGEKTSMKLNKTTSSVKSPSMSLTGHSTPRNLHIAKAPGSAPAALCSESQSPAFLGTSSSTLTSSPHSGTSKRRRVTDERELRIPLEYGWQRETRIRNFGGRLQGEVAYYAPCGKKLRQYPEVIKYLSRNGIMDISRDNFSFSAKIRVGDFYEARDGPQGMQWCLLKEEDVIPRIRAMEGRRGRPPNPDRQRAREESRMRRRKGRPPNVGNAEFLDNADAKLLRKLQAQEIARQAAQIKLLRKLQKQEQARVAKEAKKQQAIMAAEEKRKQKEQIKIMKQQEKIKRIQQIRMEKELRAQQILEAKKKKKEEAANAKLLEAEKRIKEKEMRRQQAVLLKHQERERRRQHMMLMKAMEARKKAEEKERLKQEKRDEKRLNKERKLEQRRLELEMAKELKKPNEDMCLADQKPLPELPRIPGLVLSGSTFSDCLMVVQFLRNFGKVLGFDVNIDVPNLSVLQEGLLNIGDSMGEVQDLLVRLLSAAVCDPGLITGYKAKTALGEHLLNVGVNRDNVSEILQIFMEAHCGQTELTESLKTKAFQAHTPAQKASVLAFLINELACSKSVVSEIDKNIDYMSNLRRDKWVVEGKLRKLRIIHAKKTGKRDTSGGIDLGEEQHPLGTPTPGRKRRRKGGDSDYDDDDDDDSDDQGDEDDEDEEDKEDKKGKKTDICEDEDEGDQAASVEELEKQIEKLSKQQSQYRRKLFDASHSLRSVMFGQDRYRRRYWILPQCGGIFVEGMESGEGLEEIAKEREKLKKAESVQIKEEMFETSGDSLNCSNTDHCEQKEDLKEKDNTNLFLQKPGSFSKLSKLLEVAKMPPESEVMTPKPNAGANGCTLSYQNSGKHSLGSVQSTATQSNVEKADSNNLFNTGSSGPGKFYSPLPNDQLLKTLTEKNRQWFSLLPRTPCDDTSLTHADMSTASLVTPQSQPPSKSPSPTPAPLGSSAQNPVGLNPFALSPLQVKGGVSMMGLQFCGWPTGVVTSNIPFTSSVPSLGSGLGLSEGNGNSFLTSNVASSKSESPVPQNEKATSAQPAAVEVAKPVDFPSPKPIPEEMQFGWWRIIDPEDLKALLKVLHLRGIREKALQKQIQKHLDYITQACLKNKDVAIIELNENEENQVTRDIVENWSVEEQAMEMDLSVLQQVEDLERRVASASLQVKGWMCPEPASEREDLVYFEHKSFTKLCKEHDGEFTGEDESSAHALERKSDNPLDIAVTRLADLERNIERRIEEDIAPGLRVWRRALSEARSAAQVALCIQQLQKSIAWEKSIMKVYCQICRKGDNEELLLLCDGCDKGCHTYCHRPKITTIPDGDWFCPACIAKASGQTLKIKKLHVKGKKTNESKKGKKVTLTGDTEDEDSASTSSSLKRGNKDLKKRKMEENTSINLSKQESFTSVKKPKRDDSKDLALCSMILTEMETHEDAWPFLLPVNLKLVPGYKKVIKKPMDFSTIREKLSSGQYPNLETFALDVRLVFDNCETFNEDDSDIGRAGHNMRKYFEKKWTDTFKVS
How it was run: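 Multi-concentration screen (max 110 uM) measuring displacement of acetylated histone H3 peptide from BAZ2B by AlphaScreen, using 50 nM protein, 50 nM peptide and 10 ug/mL streptavidin donor plus Ni-chelate acceptor beads.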
% is scaled to controls: 0 for no effect and ±100 for the full control effect; potency is read from the fitted curve at half-maximal effect.

Activity change, negative = inhibition, inactive:
Cc1ccc(N(CC(=O)NCc2ccc(Cl)cc2)S(=O)(=O)N(C)C)cc1 2.41%
CCOc1ccc(NC(=O)CCC(=O)N2CC(C)Oc3ccc(C)cc32)cc1 (centres undefined) 0.864%
CCCn1c2ccccc2c2cnn(CC(=O)NCC3CCN(Cc4ccc(C)cc4)CC3)c(=O)c21 -14.3%
Cc1ccc(NC(=O)c2oc3ccc(S(=O)(=O)N4CCCCC4)cc3c2C)cc1Cl 2.57%
COc1ccc(Cl)cc1S(=O)(=O)N1CCC(c2ccncc2)CC1 -3.34%
Cc1nn(Cc2ccc(F)cc2)c(C)c1NC(=O)c1cc(CC(C)C)on1 2.89%
Cc1cc(C)c2oc(C(=O)Nc3c(C(=O)Nc4ccccc4)oc4ccccc34)cc(=O)c2c1 -1.94%
COc1ccc2[nH]cc(CCN3C(=O)c4ccc(C(=O)O)cc4C3=O)c2c1 -3.1%
COC(=O)CN1C(=O)C(O)=C(C(C)=O)C1c1ccc([N+](=O)[O-])cc1 (centres undefined) -0.86%
Cc1cccc(N(C)C(=O)CS(=O)(=O)c2cccc3nsnc23)c1 5.25%
Cc1ccc(C)c(N2C(=O)N(Cc3c(F)cccc3Cl)c3ccccc3S2(=O)=O)c1 -12.1%
O=C(C1=C(O)C(=O)N(Cc2ccccc2)C1c1ccco1)c1ccco1 (centres undefined) -32.8%
CCOC(=O)c1cccc(NC(=O)Cn2cnc3nc4c(cc3c2=O)CCCC4)c1 0.226%
COc1ccccc1N1CCN(C2C(=O)c3ccccc3N2C(C)=O)CC1 (centres undefined) -23.9%
COc1ccc(Cl)cc1NC(=O)CCS(=O)(=O)c1cc2c(cc1C)NC(=O)CO2 -16.3%
O=C(NCCC1=CCCCC1)c1ccc2c(c1)N(Cc1ccccc1F)C(=O)c1ccccc1S2(=O)=O -13.6%
CCN(c1ncnc2c1cnn2-c1ccc(C)cc1)C1CCCCC1 8.19%
COc1ccc(-c2cc(C(=O)NCc3cc(OC)c(OC)c(OC)c3)[nH]n2)cc1 -15.3%
COc1ccc(-c2cn3c(n2)sc2cc(C(=O)Nc4ccccc4F)ccc23)cc1 -5.78%
Cc1cc(C)cc(NS(=O)(=O)c2ccc(-c3cc(C)no3)s2)c1 6.38%
CCOc1cccc(C(=O)Nc2nnc(S(=O)(=O)N(C)c3ccc(C)cc3)s2)c1 -2.91%
CC(=O)c1ccc(NC(=O)CSc2nnc(NC(=O)Nc3ccccc3)s2)cc1 7.08%
COc1cccc(N=C2SC(C(=O)Nc3cccc(Cl)c3)CC(=O)N2C)c1 (centres undefined) 0.78%
COc1cc(OC)c(OC)cc1/C=C/c1nc2cc3ccccc3cc2c(=O)n1-c1ccc(F)c(Cl)c1 -24%
CCOC(=O)c1c(NC(=O)/C(C#N)=C/c2ccccc2)sc2c1CCC2 -2.86%
COC(=O)C1=C(C)N(C)C(=S)NC1c1ccccc1 (centres undefined) 6.05%
CC(=O)N1CCCc2cc(S(=O)(=O)N3CCC(C(=O)NCc4ccc(C)cc4)CC3)ccc21 2.46%
O=S(=O)(Cc1cc(Cl)nc(-c2cccnc2)n1)c1ccccc1 11%
CCC(=O)N1CCc2cc(Br)cc(S(=O)(=O)Nc3ccc(C)cc3C)c21 -0.535%
Cc1cc(N2C(=O)C(O)=C(C(=O)c3ccc(C)o3)C2c2ccc(OCc3ccccc3)cc2)no1 (centres undefined) -26.4%
Cc1ccc(C)c(OCC(=O)N2CCN(C(=O)c3ccco3)CC2)c1 6.13%
Cc1c(C)c(C)c(S(=O)(=O)NCCc2ccccn2)c(C)c1C -3.43%
Cc1cc(C)c(OCC(=O)N/N=C/c2ccco2)c(C)c1 3.11%
COc1cc(/C=N/O)cc(Br)c1OCc1cccc(Cl)c1 0.334%
Cc1ccc(-n2ncc(C(=O)N(C)Cc3ccccc3)c2-n2cccc2)cc1 -21.1%
Nc1nnnn1/N=C/c1cccs1 -1.18%
COc1ccc(OC)c(NC(=O)C2CCCN(S(=O)(=O)c3ccc4c(c3)CCCC(=O)N4)C2)c1 (centres undefined) -0.384% [at 57.1 µM]
Cc1cc(Nc2ccc(C(=O)N3CCCCC3)cc2)c2cccc(C)c2n1 0.772%
COc1cccc(N2CCN(S(=O)(=O)c3cc(Br)cc4c3N(C(=O)C3CC3)CC4)CC2)c1 -3.33%
CCOC(=O)CNC(=O)N1c2ccccc2Sc2ccccc21 1.76%
CCc1ccccc1NC(=O)Cc1ccc(NC(=O)N2CCCCc3ccccc32)cc1 -22.7%
Cc1cc2nc(-c3ccc(NC(=O)c4cc5ccccc5o4)cc3)oc2cc1C -4.03%

Potency, active:
Cc1ccc(-c2nc(SCc3ccc(Br)cc3)n3[nH]c(=O)cc3n2)cc1 79.4 µM
CCOc1cc(/C=N/NC(=O)CN2CCCCC2)ccc1O 56.2 µM
CN1C=CC=C/C1=C1\SC(=S)N(Cc2ccccc2)C1=O 50.1 µM
CC(Nc1ccc(-c2nc(-c3ccco3)no2)cc1[N+](=O)[O-])c1ccccc1 (centres undefined) 79.4 µM
Cc1cs/c(=N\N=C\c2ccc(O)cc2)n1Cc1ccco1 44.7 µM
CCOc1ccc(Nc2nc(Cl)nc(N3CCN(c4ccc(OC)cc4)CC3)n2)cc1 8.91 µM
Cc1cccc(N2CCN(C3=C(c4ccccc4)C(=O)c4ccccc43)CC2)c1C 2.24 µM
